From PubChem BioAssay AID1626 (SRMLSC, 2009)
About 2,000 (0.91%) of roughly 220,000 compounds were called active. Not shown: some 2% with an inconclusive outcome. Only a sample is shown. Potency and affinity values are given separately. A number with no mark means an inactive call. Cut-off read from the data, not from the text of the source: inconclusive = inhibition above about 80% without an active follow-up result; inactive = below that; test concentration not stated here.

assay: M. tuberculosis H37Rv growth inhibitors, H37Rv strain (AID 1626); settings: active compounds read high, concentration not given here;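 note: bacteria incubated seven days before Alamar blue readout; 0% = bacteria only wells and 100% = bacteria with antibiotic wells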

Structure (SMILES) | inhibition
O=[N+]([O-])c1ccccc1S(=O)(=O)NCc1ccco1 | 9.2%
Cc1ccc2cc(CN(CC3CCCO3)C(=S)NCc3ccco3)c(=O)[nH]c2c1 (stereo unspecified) | 1.74%
CC1=CC(=O)N(c2cccc(C(F)(F)F)c2)C1c1ccc(Cl)cc1 (stereo unspecified) | 5.08%
Cc1nc([N+](=O)[O-])c(Br)n1CC(=O)c1ccccc1 | 37%
Cc1nc([N+](=O)[O-])c(Br)n1CC(=O)c1ccc(Br)cc1 | 18.9%
Cc1nc([N+](=O)[O-])c(Br)n1CC(=O)c1ccc(F)cc1 | 52.5%
Cc1nc([N+](=O)[O-])c(Br)n1Cc1ccccc1 | 28.8%
CCN(c1ccccc1)S(=O)(=O)c1ccc(Cl)c(NC(=O)CSc2nncs2)c1 | 6.07%
CCCCCCCCc1nc(SCC(C)=O)n[nH]1 | 8.52%
O=C(CS(=O)(=O)c1cccc(Cl)c1)Nc1ccccc1Cl | -9.41%
CC(C)(C)c1cnnn1-c1ccc(/C=N/Nc2ccc([N+](=O)[O-])cc2)cc1 | -0.06%
O=C(NCCN1CCN(c2ccccc2)CC1)c1cccn2c(=O)c3cc(Cl)ccc3nc12 | 8.3%
Cc1ccc(O)c(N=Cc2sc3ccccc3c2Cl)c1 | 11.1%
O=[N+]([O-])c1ccc(O)c(N=Cc2sc3ccccc3c2O)c1 | 5.55%
CCCc1ccc(NS(=O)(=O)c2c(C)oc(C)c2C(=O)OC)cc1 | 3.72%
CN1CCN(C(=S)c2cn(Cc3cccc(F)c3)c3ccccc23)CC1 | 2.92%
COc1ccc(C)cc1S(=O)(=O)N1CCN(c2cccc(C(F)(F)F)c2)CC1 | -1.59%
CC1/C(=N/O)CC(c2ccccc2)N(C)C1c1ccccc1 (stereo unspecified) | -3.61%
CCC1C(c2ccccc2)N(C)C(c2ccccc2)CC1(O)c1ccccc1 (stereo unspecified) | 51.8%
O=C(Nc1ccc(O)cc1C(=O)O)c1cccc(Br)c1 | 0.45%
COc1cnc(-c2ccccn2)nc1Oc1ccc(Cl)cc1 | 71.9%

Structure (SMILES) | inhibition
COc1cnc(-c2ccccn2)nc1Oc1ccccc1Cl | -2.44%
Fc1ccc(Oc2ncccn2)c(F)c1 | 0.19%
Nc1cccnc1Oc1ccc(F)cc1F | -4.1%
C#CCOCCOCCOCCNc1nc(N2CCN(C(=O)[C@H](CCC(=O)O)n3cc(C(N)[C@H](C)CC)nn3)CC2)nc(N2CCN(C(=O)[C@H](Cc3ccc(O)cc3)n3cc(C(N)[C@H](C)CC)nn3)CC2)n1 (stereo partly specified) | 0.56%
Cc1cccc(NC2=C/C(=N/S(=O)(=O)c3cccs3)c3ccccc3C2=O)c1 | 1.87%
O=C1C(Nc2ccccc2)=C/C(=N/S(=O)(=O)c2cccs2)c2ccccc21 | 76.6%
Cc1ccc(NC2=C/C(=N/S(=O)(=O)c3cccs3)c3ccccc3C2=O)cc1C | 0.28%
Cc1ccccc1NC1=C/C(=N\S(=O)(=O)c2cccs2)c2ccccc2C1=O | 61.1%
CC(=O)Nc1ccc(S(=O)(=O)NC(C)C(=O)NCCc2ccc(F)cc2)cc1 (stereo unspecified) | 1.81%
O=C(COCC(=O)NCc1ccccc1)NCc1ccccc1 | -4.59%
CCN(CC)S(=O)(=O)c1cc(F)ccc1OC | -2.44%
CCn1nnc2c(=O)oc3ccccc3c21 | 13.4%
CC(C)n1nnc2c(=O)oc3ccccc3c21 | 11.1%
COc1cc2c(cc1OC)C(c1cc([N+](=O)[O-])ccc1O)NCC2 (stereo unspecified) | -9.49%
CC(=O)c1cccc(NC(=O)N2CCc3ccccc3C2)c1 | -10.8%
COCCOC(=O)C1=C(N)OC2=C(C(=O)CC(C)(C)C2)C1c1ccncc1 (stereo unspecified) | -0.69%
O=C1NN(c2ccc(Cl)c(Cl)c2)C(=O)/C1=C/c1cccc(OC(=O)c2cccs2)c1 | 34.2%
Cc1ccc(N2C(=O)NC(=O)/C(=C/c3ccc(OC(=O)c4cccs4)cc3)C2=O)cc1 | 4.29%
COc1c(Cl)cc(Cl)cc1C(=O)Nc1ccccc1N1CCN(C(C)=O)CC1 | 1.59%
CCOC(=O)c1[nH]cnc1C(=O)Nc1ccccc1OC | -3.28%
O=C(Cn1nnc(-c2ccc(Cl)cc2)n1)NCC1CCCCC1 | 3.64%

Structure (SMILES) | inhibition
CCC1CCCCN1CC(=O)Nc1cc(OC)c(OC)cc1C#N (stereo unspecified) | -5.44%
O=C(CC1SCCNC1=O)Nc1cccc([N+](=O)[O-])c1 (stereo unspecified) | -1.32%
Oc1ccc(Br)cc1C=Nc1ccc(Cl)cc1 | 3.2%
Oc1ccc(Cl)cc1C=Nc1ccc(Br)cc1 | -2.18%
COCC(C)NC(=O)c1oc2c(c1C)C1(CCC2)SCCS1 (stereo unspecified) | 5.96%
Cc1cc(N2CCCC2)nc(N2C3CCC2CC(O)(c2ccc(F)cc2)C3)n1 (stereo unspecified) | 0.78%
Cc1cc(N2CCN(c3ccc(F)cc3)CC2)nc(-c2ccccc2)n1 | 4.82%
COc1ccc(NC(=O)C2CCN(c3cc(C)nc(-c4ccccc4)n3)CC2)cc1 | 11.4%
COc1ccc(C2(O)CC3CCC(C2)N3c2nc(C)cc(C)c2C#N)cc1 (stereo unspecified) | -5.82%
O=C(Cc1c(O)c2ccccc2[nH]c1=O)NCc1ccc(F)cc1 | -5.49%
CCn1ccnc1CNC(=O)CC1C(=O)NCCN1CC(c1ccccc1)c1ccccc1 (stereo unspecified) | 4.83%
CCN(Cc1ccccc1)C(=O)COC(=O)Cn1cnc2ccccc21 | 3.35%
S=C(NCCCn1ccnc1)Nc1ccc(Cl)cc1Cl | 5.11%
OC(Cn1ccnc1)c1ccc(Cl)cc1Cl (stereo unspecified) | -10.3%
Clc1ccc(OCCn2ccnc2)c(Br)c1 | 1.12%
Clc1ccc(OCCn2ccnc2)c(Cl)c1 | -5.05%
OCC[C@H]1C[C@H](O)[C@@H](O)[C@@]2(CCCCO2)O1 | -8.14%
S=C(NCc1ccccc1Cl)Nc1ccccc1Cl | 9.29%
COc1ccccc1-n1cc(C(=O)c2cc(Cl)ccc2O)cc(C#N)c1=O | 7.62%
